# PubChem BioAssay (Tox21)
# Unmarked numbers belong to inactive results. Records with an inconclusive call do not appear. Entries that show only a call come without a potency. Calls of active or inactive are those of the source. Calls follow the shape of the dose curve; as a rule, active = well fitted curve in the direction sought with a large enough effect in the repeat runs; inconclusive = weak or mixed curves; inactive = no such curve, though single readings can be large; an effect the other way counts as inactive or inconclusive.
# Experiments:
# [1] = Caspase-3/7 induction in HepG2 cells by small molecules, qHTS assay (AID 1346978); also: nearly all actives have a fitted effect of over 15% in size
# In short: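 Wild-type HepG2 cells (2,000/well) were settled 5 h at 37 C, 5% CO2, then exposed to compounds in DMSO for 17 h. Caspase-3/7 activity was read by luminescence 30 min after adding Caspase-Glo 3/7 reagent at room temperature.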
# [2] = Caspase-3/7 induction in CHO-K1 cells by small molecules, qHTS cell viability counter screen (AID 1346979); also: nearly all actives have a fitted effect of over 35% in size; also: potency is read from the fitted curve at half-maximal effect
# In short: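 CHO-K1 wt, 1,500 cells/well; 5hr pre-incubation 37C/5% CO2; compound pin transfer (DMSO); 16hr exposure; CellTiter-Fluor added, 1hr, fluorescence read.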
# [3] = Caspase-3/7 induction in CHO-K1 cells by small molecules, qHTS assay (AID 1346980); also: nearly all actives have a fitted effect of over 15% in size
# In short: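 Wild-type cells were seeded at 1,500 per well and settled 5 hr at 37 C, 5% CO2, then exposed to DMSO-dissolved compounds for 17 hr. Caspase-Glo 3/7 reagent was added, and luminescence was read after 30min at room temperature.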
# [4] = Caspase-3/7 induction in HepG2 cells by small molecules, qHTS cell viability counter screen (AID 1346981); also: nearly all actives have a fitted effect of over 30% in size; also: potency is read from the fitted curve at half-maximal effect; as to activity change, negative = cytotoxicity: series mostly up to about 92 µM
# In short: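 Fluorescence read-out of live-cell protease activity (CellTiter-Fluor) after 1 hr with reagent. This was measured in the same wells as the caspase-3/7 luminescence, on HepG2 cells exposed to DMSO-dissolved compounds for 16 hr at 37 C.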
# [5] = biological target: Cytochrome P450 2D6 (Homo sapiens) (UniProt P10635); assay: Cytochrome P450 Family 2 Subfamily D Member 6 (CYP2D6) small molecule antagonists: luciferase reporter qHTS assay (AID 1671196); also: nearly all actives have a fitted effect of over 50% in size; also: potency is read from the fitted curve at half-maximal effect; as to activity change, negative = inhibition: series mostly up to about 120 µM
# In short: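 Luminogenic proluciferin substrate, CYP2D6 enzyme; 10 min RT preincubation with compound, NADPH regeneration system added, 1 h RT. Stop/detection reagent, 20 min RT, luminescence read (RLU). Signal proportional to CYP activity.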
# [6] = biological target: Cytochrome P450 2C19 (Homo sapiens) (UniProt P33261); assay: Cytochrome P450 Family 2 Subfamily C Member 19 (CYP2C19) small molecule antagonists: luciferase reporter qHTS assay (AID 1671197); also: nearly all actives have a fitted effect of over 65% in size; also: potency is read from the fitted curve at half-maximal effect; as to activity change, negative = inhibition: series mostly up to about 120 µM
# In short: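 Quantitative high-throughput screen of the Tox21 library using CYP2C19 with proluciferin substrate. Reaction: NADPH regeneration, 37C, 1 h, after 10 min compound preincubation at room temperature. Readout: luminescence.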
# [7] = biological target: Cytochrome P450 1A2 (Homo sapiens) (UniProt P05177); assay: Cytochrome P450 Family 1 Subfamily A Member 2 (CYP1A2) small molecule antagonists: luciferase reporter qHTS assay (AID 1671199); also: nearly all actives have a fitted effect of over 50% in size; also: potency is read from the fitted curve at half-maximal effect; as to activity change, negative = inhibition: series mostly up to about 120 µM
# In short: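 Luminescence readout (relative luminescence units) after luciferin detection reagent, 20 min RT. Preceded by 1 h room-temperature CYP1A2 reaction with NADPH regeneration solution following 10 min compound preincubation with enzyme and proluciferin substrate. Furafylline positive control.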
# [8] = biological target: Voltage-gated inwardly rectifying potassium channel KCNH2 (Homo sapiens) (UniProt Q12809); assay: Human Ether-a-go-go-Related Gene (hERG) channel small molecule antagonists: fluorescence cell-based qHTS assay (AID 1671200);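 also: hERG-expressing U2OS cells given a thallium stimulus after FluxOR II dye loading; series mostly up to about 77 µM; nearly all actives have a fitted effect of over 50% in size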
# In short: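 Read-out: thallium influx as a surrogate for potassium, tracked as fluorescence (480 nm ex/540 nm em) every second for 2 min after Stimulus Buffer addition in dye-loaded hERG-U2OS cells.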
# [9] = biological target: Cytochrome P450 3A4 (Homo sapiens) (UniProt P08684); assay: Cytochrome P450 Family 3 Subfamily A Member 4 (CYP3A4) small molecule antagonists: luciferase reporter qHTS assay (AID 1671201); also: series mostly up to about 120 µM; nearly all actives have a fitted effect of over 50% in size
# In short: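 Luminescent readout (RLU) proportional to CYP3A4 activity, from luciferin generated off a proluciferin substrate. Enzyme–substrate mix plus compound 10 min at room temp, NADPH regeneration 1 h, detection reagent 20 min.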
# [10] = biological target: Cytochrome P450 2C9 (Homo sapiens) (UniProt P11712); assay: Cytochrome P450 Family 2 Subfamily C Member 9 (CYP2C9) small molecule antagonists: luciferase reporter qHTS assay (AID 1671198); also: nearly all actives have a fitted effect of over 50% in size; also: potency is read from the fitted curve at half-maximal effect; as to activity change, negative = inhibition: series mostly up to about 120 µM
# In short: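 CYP2C9 activity was measured with a P450-Glo proluciferin substrate. Enzyme–substrate mix was held with compound for 10 min at room temperature, then NADPH regeneration solution was added for 1 h at 37C. Luciferin product was read as luminescence.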
# [11] = biological target: Nuclear receptor subfamily 1 group I member 2 (Homo sapiens) (UniProt O75469); assay: Human pregnane X receptor (PXR) small molecule agonists, qHTS assay (AID 1346982); also: nearly all actives have a fitted effect of over 35% in size
# In short: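 HepG2 PXR-Luc reporter line, 5% charcoal-stripped FBS; 5 hr pre-incubation, compound (DMSO) 24 hr at 37 C/5% CO2; ONE-Glo 30 min RT; luminescence read-out.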
# [12] = biological target: Nuclear receptor subfamily 1 group I member 2 (Rattus norvegicus) (UniProt Q9R1A7); assay: Rat pregnane X receptor (rPXR) activation by small molecules, qHTS assay (AID 1346983); details: rPXR luciferase reporter cells, One-Glo luminescence, 24 h; stronger effect = higher value; also: nearly all actives have a fitted effect of over 20% in size
# In short: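 Cell-based rPXR luciferase reporter assay, 2,000 cells per well, rested 5hr at 37 C before compound addition in DMSO, then 24 hr at 37 C. One-Glo reagent was added and luminescence read after 30 min at room temperature.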
# [13] = biological target: Nuclear receptor subfamily 1 group I member 2 (Homo sapiens) (UniProt O75469); assay: CYP3A4 induction through human pregnane X receptor (PXR) by small molecules, qHTS assay (AID 1346984); also: nearly all actives have a fitted effect of over 40% in size
# In short: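 HepG2-derived DPX-2 line carrying PXR plus a CYP3A4-promoter luciferase reporter; cells plated 5 hr, compound-exposed 24 hr at 37C. CYP3A4 activity probed with 3uM (final) Luciferin-IPA for 3hr, then luciferase read after One-Glo.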
# [14] = biological target: Nuclear receptor subfamily 1 group I member 2 (Homo sapiens) (UniProt O75469); assay: Human pregnane X receptor (PXR) activation by small molecules, qHTS assay (AID 1346985); also: nearly all actives have a fitted effect of over 40% in size
# In short: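 DPX-2 cells (HepG2 co-transfected with a PXR response element and a CYP3A4-promoter luciferase construct) were seeded at 2,000 per well, rested 5 hr at 37C, then exposed to DMSO-dissolved compounds for 24 hr. Activation was read as luciferase luminescence.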
# Cytochrome P450 2C19 (Homo sapiens), sequence (P33261 whole entry, looked up): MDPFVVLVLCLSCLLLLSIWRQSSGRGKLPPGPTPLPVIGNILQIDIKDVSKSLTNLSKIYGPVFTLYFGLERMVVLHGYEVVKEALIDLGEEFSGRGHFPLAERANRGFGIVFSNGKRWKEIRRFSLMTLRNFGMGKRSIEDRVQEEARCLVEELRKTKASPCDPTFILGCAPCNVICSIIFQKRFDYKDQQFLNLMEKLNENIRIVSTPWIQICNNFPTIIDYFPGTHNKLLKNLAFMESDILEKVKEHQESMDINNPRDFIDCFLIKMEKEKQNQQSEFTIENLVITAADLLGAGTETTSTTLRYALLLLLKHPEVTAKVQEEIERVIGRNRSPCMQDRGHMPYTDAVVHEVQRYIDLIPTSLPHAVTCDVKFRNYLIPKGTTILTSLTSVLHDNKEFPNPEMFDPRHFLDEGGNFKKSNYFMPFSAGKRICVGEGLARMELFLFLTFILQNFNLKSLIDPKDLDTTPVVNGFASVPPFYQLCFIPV
# Voltage-gated inwardly rectifying potassium channel KCNH2 (Homo sapiens), sequence (Q12809 whole entry, looked up): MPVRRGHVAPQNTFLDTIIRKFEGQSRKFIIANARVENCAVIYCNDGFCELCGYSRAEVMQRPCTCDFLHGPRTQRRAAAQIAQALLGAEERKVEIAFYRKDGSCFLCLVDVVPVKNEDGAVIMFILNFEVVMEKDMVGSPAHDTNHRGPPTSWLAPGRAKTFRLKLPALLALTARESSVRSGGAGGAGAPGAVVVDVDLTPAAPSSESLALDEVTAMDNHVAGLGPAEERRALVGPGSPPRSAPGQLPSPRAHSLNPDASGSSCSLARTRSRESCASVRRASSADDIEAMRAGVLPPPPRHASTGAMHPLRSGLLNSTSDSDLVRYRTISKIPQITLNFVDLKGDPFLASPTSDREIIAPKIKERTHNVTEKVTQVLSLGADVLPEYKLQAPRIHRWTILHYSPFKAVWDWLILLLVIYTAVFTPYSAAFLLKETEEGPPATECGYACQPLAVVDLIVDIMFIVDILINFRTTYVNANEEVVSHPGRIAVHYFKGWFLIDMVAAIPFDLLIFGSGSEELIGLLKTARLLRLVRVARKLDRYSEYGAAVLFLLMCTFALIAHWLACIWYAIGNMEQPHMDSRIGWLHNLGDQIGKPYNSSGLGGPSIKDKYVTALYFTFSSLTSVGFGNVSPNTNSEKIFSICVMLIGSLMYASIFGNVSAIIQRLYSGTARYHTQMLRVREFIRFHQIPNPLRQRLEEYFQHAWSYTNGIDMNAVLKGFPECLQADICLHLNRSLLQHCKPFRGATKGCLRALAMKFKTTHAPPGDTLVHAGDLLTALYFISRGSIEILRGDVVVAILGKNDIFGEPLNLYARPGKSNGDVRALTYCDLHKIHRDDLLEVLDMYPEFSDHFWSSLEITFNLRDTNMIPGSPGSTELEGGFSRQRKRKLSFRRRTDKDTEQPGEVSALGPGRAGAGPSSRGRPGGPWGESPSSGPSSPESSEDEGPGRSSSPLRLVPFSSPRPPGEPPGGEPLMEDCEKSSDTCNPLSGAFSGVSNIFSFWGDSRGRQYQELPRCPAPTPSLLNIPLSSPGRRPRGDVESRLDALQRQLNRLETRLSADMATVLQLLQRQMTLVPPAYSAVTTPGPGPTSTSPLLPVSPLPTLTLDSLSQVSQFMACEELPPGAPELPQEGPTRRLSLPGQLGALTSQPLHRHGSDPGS
# Cytochrome P450 2D6 (Homo sapiens), sequence (P10635 whole entry, looked up): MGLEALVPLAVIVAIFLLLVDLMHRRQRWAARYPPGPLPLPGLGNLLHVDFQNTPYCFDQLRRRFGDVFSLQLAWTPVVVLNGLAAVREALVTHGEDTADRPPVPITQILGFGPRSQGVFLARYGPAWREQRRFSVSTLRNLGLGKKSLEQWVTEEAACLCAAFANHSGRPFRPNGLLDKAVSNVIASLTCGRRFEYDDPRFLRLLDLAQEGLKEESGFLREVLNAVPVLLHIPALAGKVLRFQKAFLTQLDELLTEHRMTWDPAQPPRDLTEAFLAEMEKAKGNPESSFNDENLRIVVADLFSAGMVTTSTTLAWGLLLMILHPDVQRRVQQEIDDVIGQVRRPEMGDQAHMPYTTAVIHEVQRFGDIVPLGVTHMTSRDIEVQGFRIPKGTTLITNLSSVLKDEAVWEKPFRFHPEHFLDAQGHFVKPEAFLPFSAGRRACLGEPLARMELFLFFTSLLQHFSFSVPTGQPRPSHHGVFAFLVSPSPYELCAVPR
# Cytochrome P450 3A4 (Homo sapiens), sequence (P08684 whole entry, looked up): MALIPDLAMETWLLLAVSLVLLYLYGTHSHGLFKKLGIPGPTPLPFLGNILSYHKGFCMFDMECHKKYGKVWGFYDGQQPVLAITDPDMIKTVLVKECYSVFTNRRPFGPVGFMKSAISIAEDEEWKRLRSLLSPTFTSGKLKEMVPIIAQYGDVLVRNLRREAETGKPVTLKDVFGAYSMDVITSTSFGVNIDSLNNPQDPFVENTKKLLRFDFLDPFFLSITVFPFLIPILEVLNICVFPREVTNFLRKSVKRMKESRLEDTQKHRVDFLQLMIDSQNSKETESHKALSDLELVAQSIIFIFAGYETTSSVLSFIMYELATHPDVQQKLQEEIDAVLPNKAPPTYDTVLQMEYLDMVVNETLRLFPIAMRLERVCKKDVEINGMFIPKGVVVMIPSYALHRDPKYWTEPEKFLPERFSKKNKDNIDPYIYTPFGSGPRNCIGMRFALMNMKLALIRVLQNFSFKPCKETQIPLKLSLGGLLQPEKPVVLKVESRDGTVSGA
# Cytochrome P450 2C9 (Homo sapiens), sequence (P11712 whole entry, looked up): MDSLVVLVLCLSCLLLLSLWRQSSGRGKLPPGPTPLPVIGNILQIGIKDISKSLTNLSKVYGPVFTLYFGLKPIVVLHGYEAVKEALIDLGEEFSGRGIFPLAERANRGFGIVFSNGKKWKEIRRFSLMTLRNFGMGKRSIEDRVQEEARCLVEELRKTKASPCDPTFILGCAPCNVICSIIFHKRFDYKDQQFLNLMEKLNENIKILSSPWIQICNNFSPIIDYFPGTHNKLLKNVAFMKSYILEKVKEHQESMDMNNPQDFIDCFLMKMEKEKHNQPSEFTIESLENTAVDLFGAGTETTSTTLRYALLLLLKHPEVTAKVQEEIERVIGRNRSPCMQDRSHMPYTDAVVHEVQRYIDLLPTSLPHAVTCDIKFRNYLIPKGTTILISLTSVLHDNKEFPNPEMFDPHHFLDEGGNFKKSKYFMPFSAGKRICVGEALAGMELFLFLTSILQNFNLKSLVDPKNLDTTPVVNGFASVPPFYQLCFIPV
# Cytochrome P450 1A2 (Homo sapiens), sequence (P05177 whole entry, looked up): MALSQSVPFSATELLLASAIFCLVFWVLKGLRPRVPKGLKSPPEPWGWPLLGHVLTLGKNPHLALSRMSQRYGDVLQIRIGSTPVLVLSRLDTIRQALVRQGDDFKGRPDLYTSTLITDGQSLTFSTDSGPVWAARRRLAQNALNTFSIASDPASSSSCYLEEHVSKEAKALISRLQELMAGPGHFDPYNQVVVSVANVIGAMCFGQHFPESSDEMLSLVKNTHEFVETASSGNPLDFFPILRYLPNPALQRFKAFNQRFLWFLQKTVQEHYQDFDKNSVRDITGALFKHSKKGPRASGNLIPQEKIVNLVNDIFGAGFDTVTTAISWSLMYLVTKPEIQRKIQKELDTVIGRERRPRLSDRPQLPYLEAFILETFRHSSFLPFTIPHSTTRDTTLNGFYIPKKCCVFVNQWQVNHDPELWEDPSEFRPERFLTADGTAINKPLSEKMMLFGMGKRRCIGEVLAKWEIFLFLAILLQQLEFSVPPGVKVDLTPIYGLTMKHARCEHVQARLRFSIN
# Nuclear receptor subfamily 1 group I member 2 (Homo sapiens), sequence (O75469 whole entry, looked up): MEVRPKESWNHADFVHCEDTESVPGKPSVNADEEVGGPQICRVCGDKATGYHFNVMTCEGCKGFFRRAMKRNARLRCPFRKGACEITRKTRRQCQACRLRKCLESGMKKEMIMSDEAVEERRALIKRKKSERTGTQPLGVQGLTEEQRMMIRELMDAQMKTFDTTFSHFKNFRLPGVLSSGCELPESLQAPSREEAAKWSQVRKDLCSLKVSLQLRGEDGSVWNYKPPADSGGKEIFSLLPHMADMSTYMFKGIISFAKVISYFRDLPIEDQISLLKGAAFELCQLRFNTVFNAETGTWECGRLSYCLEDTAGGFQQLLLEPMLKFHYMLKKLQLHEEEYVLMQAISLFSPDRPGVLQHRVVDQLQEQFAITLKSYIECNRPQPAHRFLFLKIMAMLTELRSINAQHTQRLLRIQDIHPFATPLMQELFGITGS
# Nuclear receptor subfamily 1 group I member 2 (Rattus norvegicus), sequence (Q9R1A7 whole entry, looked up): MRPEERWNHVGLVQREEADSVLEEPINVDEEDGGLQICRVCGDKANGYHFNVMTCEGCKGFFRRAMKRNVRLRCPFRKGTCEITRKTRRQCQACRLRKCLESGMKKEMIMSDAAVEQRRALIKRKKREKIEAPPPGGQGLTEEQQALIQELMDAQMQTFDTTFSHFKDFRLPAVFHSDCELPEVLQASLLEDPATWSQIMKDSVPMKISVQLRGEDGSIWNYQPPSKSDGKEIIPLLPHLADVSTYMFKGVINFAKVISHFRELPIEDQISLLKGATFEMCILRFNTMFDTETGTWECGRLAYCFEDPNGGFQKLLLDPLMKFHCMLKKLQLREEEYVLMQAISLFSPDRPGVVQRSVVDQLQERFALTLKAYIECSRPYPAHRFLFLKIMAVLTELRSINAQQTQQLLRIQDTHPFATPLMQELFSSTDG
compound,measurement,setting,value
O=C(c1ccccc1)C1CCCCC1,Potency,[1],inactive
same,Potency,[2],inactive
same,outcome,[3],inactive
same,Potency,[4],inactive
same,Potency,[5],inactive
same,Potency,[6],71 µM (active)
same,Potency,[7],44.8 µM (active)
same,Potency,[8],inactive
same,Potency,[9],inactive
Cc1ccc(=O)n(-c2ccccc2)c1,Potency,[1],inactive
same,Potency,[2],inactive
same,outcome,[3],inactive
same,Potency,[4],inactive
same,Potency,[5],inactive
same,Potency,[10],inactive
same,Potency,[7],inactive
same,Potency,[8],inactive
same,Potency,[9],inactive
COc1ccccc1OCC(O)CN1CCN(CC(=O)Nc2c(C)cccc2C)CC1 (centres undefined),Potency,[1],inactive
same,Potency,[2],inactive
same,outcome,[3],inactive
same,Potency,[4],inactive
same,Potency,[5],13.8 µM (active)
same,Potency,[6],inactive
same,Potency,[7],inactive
same,Potency,[8],inactive
O=C1NC(=O)[C@@]2(CCOc3ccc(F)cc32)N1,Potency,[1],inactive
same,Potency,[2],inactive
same,outcome,[3],inactive
same,Potency,[11],inactive
same,max activation,[12],-0.447%
same,Potency,[13],inactive
same,Potency,[14],inactive
same,Potency,[5],inactive
same,Potency,[6],inactive
same,Potency,[10],inactive
same,Potency,[7],inactive
same,Potency,[8],inactive
same,Potency,[9],inactive
CCOC(=O)Nc1ccc(NCc2ccc(F)cc2)nc1N,Potency,[1],inactive
same,Potency,[2],inactive
same,outcome,[3],inactive
same,Potency,[11],inactive
same,max activation,[12],1.97%
same,Potency,[13],inactive
same,Potency,[5],3.09 µM (active)
same,Potency,[6],11 µM (active)
same,Potency,[10],6.17 µM (active)
same,Potency,[7],inactive
CC(C)NC(=O)NC(C)C,Potency,[1],inactive
same,Potency,[2],inactive
same,outcome,[3],inactive
same,Potency,[11],inactive
same,Potency,[5],inactive
same,Potency,[6],inactive
same,Potency,[10],inactive
same,Potency,[7],inactive
same,Potency,[8],inactive
same,Potency,[9],inactive
CCCc1cc(C(N)=S)ccn1,Potency,[1],inactive
same,Potency,[2],inactive
same,outcome,[3],inactive
same,Potency,[11],inactive
same,max activation,[12],0.144%
same,Potency,[13],inactive
same,Potency,[14],inactive
same,Potency,[5],inactive
same,Potency,[10],inactive
same,Potency,[7],inactive
same,Potency,[8],inactive
same,Potency,[9],inactive
CCn1nc(C(=O)O)c(=O)c2cc3c(cc21)OCO3,Potency,[1],inactive
same,Potency,[2],inactive
same,outcome,[3],inactive
same,Potency,[4],inactive
same,Potency,[8],inactive
CC/C=C\CC/C=C/CO,Potency,[1],inactive
same,Potency,[2],inactive
same,outcome,[3],inactive
same,Potency,[4],inactive
same,Potency,[5],inactive
same,Potency,[6],inactive
same,Potency,[10],inactive
same,Potency,[8],inactive
same,Potency,[9],inactive
CC(C)(O)C#CC(C)(C)O,Potency,[1],inactive
same,Potency,[2],inactive
same,outcome,[3],inactive
same,Potency,[11],inactive
same,Potency,[5],inactive
same,Potency,[6],inactive
same,Potency,[10],inactive
same,Potency,[7],inactive
same,Potency,[8],inactive
same,Potency,[9],inactive
NCCCNCCSP(=O)(O)O,caspase activation,[1],-1.36% [at 8.39 µM]
same,"activity change, negative = cytotoxicity",[2],5.53% [at 8.39 µM]
same,caspase-3/7 activation,[3],0.0901% [at 8.39 µM]
same,"activity change, negative = cytotoxicity",[4],1.15% [at 8.39 µM]
same,"activity change, negative = inhibition",[5],-0.545% [at 10.5 µM]
same,"activity change, negative = inhibition",[6],-2.49% [at 10.5 µM]
same,"activity change, negative = inhibition",[10],10.3% [at 10.5 µM]
same,"activity change, negative = inhibition",[7],-21.8% [at 10.5 µM]
same,"activity change, negative = inhibition",[8],-1.01% [at 6.97 µM]
same,"activity change, negative = inhibition",[9],5.88% [at 10.5 µM]
C=C(C)C(=O)OCCCCCCCC(C)C,Potency,[1],inactive
same,Potency,[2],1.09 µM (active)
same,outcome,[3],inactive
same,Potency,[4],1.38 µM (active)
same,Potency,[5],inactive
same,Potency,[6],71.5 µM (active)
same,Potency,[10],inactive
same,Potency,[8],inactive
same,Potency,[9],inactive
CCN(Cc1ccncc1)C(=O)C(CO)c1ccccc1 (centres undefined),Potency,[1],inactive
same,Potency,[2],inactive
same,outcome,[3],inactive
same,Potency,[4],inactive
same,Potency,[8],inactive
